Experimental data from PubChem BioAssay AID1376 (SRMLSC, 2008).
Among all 220,000 compounds or so, about 530 (0.24%) were called active. Many of the other results were omitted from the sample, so actives are more common in it than they were. Measured potencies and affinities stand elsewhere. Values without a mark were called inactive. Cut-off read from the data, not from the text of the source: active = inhibition above about 13%; inconclusive = no clear call, values can overlap the other calls; inactive = below that.

Target: Bifunctional protein GlmU (Mycobacterium tuberculosis (strain ATCC 25618 / H37Rv)) (UniProt P9WMN3)
Experiment: inhibition of mycobacterial GlmU enzyme – biochemical, glucosamine-1-phosphate acetyltransferase (AID 1376);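 note: 0% = complete reaction with vehicle and 100% = reaction without substrate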
Settings: M. tuberculosis GlmU acetyltransferase enzyme assay; active compounds read high;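 tested at 30 µM in the primary screen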

Bifunctional protein GlmU (Mycobacterium tuberculosis (strain ATCC 25618 / H37Rv)), sequence (P9WMN3 whole entry, looked up): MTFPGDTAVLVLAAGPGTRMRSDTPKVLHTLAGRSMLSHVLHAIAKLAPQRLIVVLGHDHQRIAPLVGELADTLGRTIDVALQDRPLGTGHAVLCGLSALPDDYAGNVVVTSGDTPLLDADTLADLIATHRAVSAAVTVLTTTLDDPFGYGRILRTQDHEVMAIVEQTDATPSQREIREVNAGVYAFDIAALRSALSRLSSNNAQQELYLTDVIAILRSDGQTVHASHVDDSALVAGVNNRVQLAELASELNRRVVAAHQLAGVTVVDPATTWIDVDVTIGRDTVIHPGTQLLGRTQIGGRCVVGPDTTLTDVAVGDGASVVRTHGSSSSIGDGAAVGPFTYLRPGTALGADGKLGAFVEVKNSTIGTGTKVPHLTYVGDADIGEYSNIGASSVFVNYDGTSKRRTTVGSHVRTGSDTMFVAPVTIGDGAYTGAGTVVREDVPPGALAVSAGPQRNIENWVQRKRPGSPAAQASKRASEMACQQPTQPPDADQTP

**Q.** `N#Cc1c(N2CCCCC2)nc(N)c2c(N)nc(SCC(=O)O)cc12` was tested. Which inhibition did it give?
**A.** 13.1% (active)

**Q.** How did the inhibition turn out when `Cc1nc(S/C(=C/c2ccc(-c3ccc(Cl)cc3)o2)C(=O)O)n[nH]1` was run?
**A.** -0.27%

**Q.** `N#CC(C#N)=Cc1cccn1-c1ccc(C(=O)O)cc1` was tested. Which inhibition did it give?
**A.** 13.8% (active)

**Q.** For `O=S1(=O)c2ccccc2N=NN1Cc1cc(Cl)cc(Cl)c1`, which inhibition is on record?
**A.** 3.2%

**Q.** How did the inhibition turn out when `O=C1CC(NCc2ccccc2)C(=O)N1c1ccc(F)cc1` (configuration not stated) was run?
**A.** -3.58%

**Q.** How did the inhibition turn out when `CC(=O)Nc1cccc(NC(=O)CSc2ccc(C(F)(F)F)cc2[N+](=O)[O-])c1` was run?
**A.** 1.81%

**Q.** `COC(=O)c1ccc(OCCOc2ccccc2)cc1` was tested. Which inhibition did it give?
**A.** 14.7% (active)

**Q.** `NC(=O)C1(N2CCCCC2)CCN(C(=S)Nc2cc(F)cc(F)c2)CC1` was tested. Which inhibition did it give?
**A.** 3.46%

**Q.** For `COc1ccc(C(=O)N/N=C(\C)c2ccc3c(c2)C2C=CCC2C(c2ccccc2)N3)cc1` (configuration not stated), which inhibition is on record?
**A.** 7.99%

**Q.** For `Cc1cccc(Cn2cccc2/C=C2/C(=N)N3C=CSC3=NC2=O)c1`, which inhibition is on record?
**A.** -1.25%

**Q.** How did the inhibition turn out when `COc1cccc(C2=NN(C(=O)c3ccco3)C(O)(C(F)(F)F)C2)c1` (configuration not stated) was run?
**A.** 3.28%

**Q.** Which inhibition does the source give for `CC1(C)CC(=O)C2=C(C1)N(CCN1CCOCC1)C1=C(C(=O)CC(C)(C)C1)C2c1ccc(Cl)c([N+](=O)[O-])c1` here?
**A.** 4.94%

**Q.** `CCc1cccc(C)c1NC(=S)N(CCN(C)C)C(C)c1ccco1` (configuration not stated) was tested. Which inhibition did it give?
**A.** -1.5%

**Q.** How did the inhibition turn out when `Cc1ccc(-c2cc(O)cc3sc(=O)oc23)cc1C` was run?
**A.** -5.89%

**Q.** For `CCCCNC(=O)CSc1nc2ccc(N3CCOCC3)cc2c(=O)n1CCc1ccccc1`, which inhibition is on record?
**A.** -5.21%

**Q.** For `CC(C)NC(=O)CSc1nnc2sc3ccccc3n12`, which inhibition is on record?
**A.** 7.28%

**Q.** How did the inhibition turn out when `Cc1cc(C)n2c(SCCN3C(=O)c4ccccc4C3=O)nnc2n1` was run?
**A.** 0.6%

**Q.** For `CCCC(=O)Nc1c(C)nn(C(=O)CCC)c1C`, which inhibition is on record?
**A.** 9.51%

**Q.** `Cc1c2cc(O)c(=O)cc-2oc2cc(O)c(O)cc12` was tested. Which inhibition did it give?
**A.** 27.1% (active)

**Q.** For `CC1=C(C(=O)Nc2ccccc2)C(c2cccs2)n2nnnc2N1` (configuration not stated), which inhibition is on record?
**A.** -3.97%

**Q.** For `Cc1ccc(-n2c(C)cc(C(=O)CSc3n[nH]c(N)n3)c2C)cc1`, which inhibition is on record?
**A.** -7.08%

**Q.** For `CCN(CCNC(=O)Cn1cc2c(n1)CCCC2)c1ccccc1`, which inhibition is on record?
**A.** -0.86%

**Q.** For `CCC1=NN2C(=N)/C(=C\c3ccc(SCc4ccco4)o3)C(=O)N=C2S1`, which inhibition is on record?
**A.** 4.74%

**Q.** `CCOC(=O)Cc1csc(NC(=O)c2cc(C)cc(C)c2)n1` was tested. Which inhibition did it give?
**A.** -2.68%

**Q.** For `Nc1ncnc2c1ncn2[C@@H]1O[C@H](CO)[C@@H](O)[C@H]1O`, which inhibition is on record?
**A.** -4.56%

**Q.** How did the inhibition turn out when `CN(C)c1nc(-c2ccccc2)nc(-c2ccc(Cl)cc2)c1C#N` was run?
**A.** -2.64%

**Q.** Which inhibition does the source give for `COc1ccc(OC)c(-c2oc3ccccc3c(=O)c2O)c1` here?
**A.** 0.78%

**Q.** Which inhibition does the source give for `Nc1c(C(=O)O)ccc2c1C(=O)c1ccccc1C2=O` here?
**A.** 5.83%

**Q.** For `O=c1[nH]c(=O)n(-c2cccc3ccccc23)c(O)c1/C=N/N1CCCCC1c1cccnc1` (configuration not stated), which inhibition is on record?
**A.** -5.46%

**Q.** Which inhibition does the source give for `COc1ccc(/C=C/C(=O)C2CC2)cc1COc1cccc(C)c1C` here?
**A.** 1.77%

**Q.** How did the inhibition turn out when `Cc1nc2ccccc2cc1C(=O)N/N=C/c1cccc([N+](=O)[O-])c1` was run?
**A.** 1.15%

**Q.** How did the inhibition turn out when `N#C/C(=C\c1ccc(Cl)c([N+](=O)[O-])c1)c1ccccn1` was run?
**A.** -1.14%

**Q.** With `CNc1ccc(Br)cc(C(=O)/C=C/c2cccc(OC)c2OC)c1=O` as the compound, how does the inhibition read?
**A.** 0.88%

**Q.** How did the inhibition turn out when `CCn1ncc(Br)c1C(=O)Nc1ccn(C23CC4CC(CC(C4)C2)C3)n1` was run?
**A.** -4.08%

**Q.** How did the inhibition turn out when `NNC(=O)c1cncn1-c1ccc(F)cc1` was run?
**A.** -2.24%

**Q.** With `Cc1cc(C)c2c(=O)n(CC(=O)NC3CCCC3)sc2n1` as the compound, how does the inhibition read?
**A.** 15% (active)

**Q.** `COC(=O)C1C(c2ccccc2)C=CC(c2ccccc2)C1C(=O)O` (configuration not stated) was tested. Which inhibition did it give?
**A.** 2.66%

**Q.** Which inhibition does the source give for `O=C(NNC(=S)NC(=O)c1cccnc1)c1ccc(F)cc1` here?
**A.** 13.5% (active)

**Q.** `CC(C)CNC(C)C(=O)Nc1ccc(S(N)(=O)=O)cc1` (configuration not stated) was tested. Which inhibition did it give?
**A.** -3.38%

**Q.** For `COc1ccc(C(=O)Cc2ccc(F)cc2)c(OC)c1`, which inhibition is on record?
**A.** 8.08%

**Q.** Which inhibition does the source give for `Cc1ccc2c(c1)sc1nc(=O)n(-c3ccccc3)c(=O)n12` here?
**A.** 4.71%

**Q.** Which inhibition does the source give for `O=S(=O)(c1ccccc1)c1cc(O)ccc1O` here?
**A.** 12.9% (active)

**Q.** How did the inhibition turn out when `C/C(=N\OCc1ccccc1C#N)c1cc2ccccc2o1` was run?
**A.** -1.63%

**Q.** How did the inhibition turn out when `O=c1oc2ccccc2c(Nc2ccccc2)c1[N+](=O)[O-]` was run?
**A.** 0.42%

**Q.** Which inhibition does the source give for `COc1ccc(/C=N/c2c(-c3ccc(OC)cc3)nc3n2CCS3)cc1` here?
**A.** -0.71%

**Q.** For `O=C(O)c1cccc(N/N=C/c2ccc(-c3ccccc3)cc2)c1`, which inhibition is on record?
**A.** -0.74%

**Q.** Which inhibition does the source give for `Nc1nc2n(n1)C(c1ccc(F)cc1)CC(c1ccc(F)cc1)N2` (configuration not stated) here?
**A.** -1.02%
